SARS PLpro yeast: inhibitors of SARS-CoV papain-like protease in yeast | S. cerevisiae expressing SARS-CoV PLpro, growth rescue | actives 0.19% (n = 330,000) | Potency, µM (series often up to 32.9 µM), hits mostly activators; note: nearly all actives have a fitted effect of over 55% in size
NS1 function inh: inhibitors of influenza NS1 protein function. AID 2326. actives 0.4% (n = 270,000). Potency, µM (titrated, usually from 46.1 µM); note: actives are rising curves; nearly all actives have a fitted effect of over 50% in size
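A cell-based growth assay was used: compounds that relieve NS1-induced slow growth of budding yeast raise OD600. Assay medium was yeast nitrogen base with ammonium sulphate and -URA supplement, pH 6.0, with 2% galactose.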
Shiga inhibitor: inhibitors of Shiga toxin in Vero cells; inhibition, % at 38.7 µM; Vero cells, Shiga toxin protein synthesis inhibition reporter; actives 9.2% (n = 290,000); AID 2315; in the data active = inhibition mostly above about 28%, no sharp cut-off; inactive = mostly below about 43%
Pf growth 96h: inhibits malaria parasite growth, 96 h. Potency, µM (highest dose often 28.7 µM), most hits filed as inhibitors. actives 6.9% (n = 320,000). P. falciparum luciferase reporter growth, 96 h; active = well fitted inhibition curve with a large enough effect; inconclusive = small, poorly fitted or top-dose-only effect, or another doubt; inactive = no such curve, though single readings can be large or run the other way
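Readout is luminescence from an integrated firefly luciferase in P. falciparum. Red cells, 2% hematocrit and 0.05% parasitemia final, were cultured with compound through two parasite generations (96 hours) at 37 C, 5% CO2.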
Cycloheximide cs: counter-screen for Shiga toxin inhibitors: cycloheximide protein synthesis inhibition | actives 12% (n = 300,000) | cell reporter, cycloheximide protein synthesis inhibition counterscreen | max response, %; in the data active = max response mostly above about 13%, no sharp cut-off; inactive = mostly below about 14%; note: read at 38.3 µM for the half of the compounds with a filed dose
Pf growth 48h: P. falciparum growth inhibition at 48 hours (one generation); Potency, µM (top dose mostly 28.7 µM), usual class: inhibitors; P. falciparum luciferase growth in erythrocytes, 48 h; actives 5.9% (n = 310,000); AID 504832; active = well fitted inhibition curve with a large enough effect; inconclusive = small, poorly fitted or top-dose-only effect, or another doubt; inactive = no such curve, though single readings can be large or run the other way
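First compound was added to culture medium, then infected red cells at 0.1% parasitemia and 2% hematocrit (final). After incubation at 37 C under 5% CO2, luciferase detection reagent was dispensed and light output recorded.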
NS1 inh valid: influenza NS1 function inhibition validation; shares compounds with NS1 function inh; influenza NS1 function cell assay, 15-point titration; activity change, negative = inhibition, % at 32.9 µM; 1,400 tested, under 10 active; AID 492980
Hits are given with their value; 0 = inactive; ? = inconclusive; - = no result shown; ! = not confirmed by another sample. An excerpt weighted towards active compounds, which were near 21% of everything screened. Unless noted, calls come from the whole dose curve.

SMILES	SARS PLpro yeast	NS1 function inh	Shiga inhibitor	Pf growth 96h	Cycloheximide cs	Pf growth 48h	NS1 inh valid
Cc1ccc2c(c1)SC1=NC(c3ccccc3)(C(F)(F)F)NC(=O)N12 (stereo not drawn)	0	0	0	0	0	0	-
COc1ccccc1C1N(c2ccc(Cl)cc2)C(=O)C2CCCN21 (stereo not drawn)	0	11µM	0	0	0	0	0
O=C(Cn1ncc(Cl)c(Cl)c1=O)N1CCN(Cc2ccccc2)CC1	0	-	0	?	0	?	-
O=C(CNCc1ccc(Cl)cc1)Nc1ccc2c(c1)OCCO2	0	-	0	0	0	0	-
CCc1ccc(NS(=O)(=O)c2ccc3[nH]cc(C(=O)N(C)Cc4ccco4)c(=O)c3c2)cc1	0	0	0	0	0	0	-
O=[N+]([O-])c1ccc(N/N=C2/CCCCC2c2ccccn2)cc1 (stereo not drawn)	0	0	0	0	0	0	-
COc1ccc(OCC(=O)Nc2nccs2)cc1	0	0	0	0	0	0	-
CCOc1cc(/C=C2\N=C(C)OC2=O)cc(Br)c1OCC(=O)OC	0	?	0	?	0	?	0
COC(=O)c1ccc(CSc2nnc(NCc3ccccc3)s2)o1	0	14µM	0	?	0	?	?
CC(C)Sc1nnc([C@@H](N)Cc2ccccc2)o1	0	?	0	0	43	0	0
N/C(=N\OC(=O)CCCOc1ccc(Cl)cc1Cl)c1ccccn1	0	0	0	?	0	0	-
COc1ccccc1/C=N/NC(=O)c1cc2c(ccc3ccccc32)o1	0	0	0	0	0	0	-
CCOC(=O)C1C(=O)C=C(c2ccc(NS(C)(=O)=O)cc2)CC1c1ccco1 (stereo not drawn)	0	0	0	?	0	?	-
Cc1ccc(N(CC(=O)Nc2ccc3c(c2)OCCO3)S(=O)(=O)c2c(C)n[nH]c2C)cc1	0	0	0	?	0	?	-
CCCc1cc(=O)n2[nH]c(SCc3ccc(Cl)cc3)nc2n1	0	0	0	0	0	0	-
COc1ccc(C2/C=C\CN(C(=O)Oc3ccc(C(F)(F)F)cc3)CC(=O)N2Cc2ccc(F)cc2)cc1 (stereo not drawn)	0	0	0	?	0	?	-
COc1cc2c(cc1OC)C(CCN)=NCC2	-	0	-	-	-	-	-
COc1ccc(CCNC(=O)CSc2nnc(-c3ccccc3)o2)cc1OC	0	0	0	0	0	0	-
Cc1nc2c(ncn2-c2ccccc2)c(=O)n1NC(=O)CN1CCN(C)CC1	0	3.5µM	0	0	0	0	0
O=C(c1ccc2c(c1)OCO2)N1CCC2(CC1)Oc1ccc(F)cc1C(=O)C21CC(c2ccc(Cl)cc2)=NO1 (stereo not drawn)	0	0	0	0	0	0	-
COCCCn1c(SCC(=O)NNC(=O)c2cccc(O)c2)nnc1-c1ccncc1	0	0	0	0	0	0	-
Cc1cccc(C)c1NC(=O)c1cn(-c2ccccc2)nc1-c1ccccc1	0	0	0	0	0	0	-
CCOC(=O)c1cn(Cc2ccccc2)nn1	0	1.4µM	0	?	0	0	0
COc1cccc2c1OCC/C2=N\NC(=O)COc1ccc(C)cc1	0	?	24	?	0	0	0
CC(=O)c1cccc(NS(=O)(=O)c2ccc(N/C=C/C(=O)c3ccc(F)cc3)cc2)c1	0	?	110	?	46	?	0
SMILES	SARS PLpro yeast	NS1 function inh	Shiga inhibitor	Pf growth 96h	Cycloheximide cs	Pf growth 48h	NS1 inh valid
Cc1nc2ccc(NC(=O)Cc3c(F)cccc3Cl)cc2s1	0	4µM	53	0	31	0	0
Cc1ccc(C(=O)O)cc1NC(=S)NC(=O)C(c1ccccc1)c1ccccc1	0	?	0	?	0	0	0
NNC(=O)c1oc2nc(-c3ccccc3)cc(-c3ccccc3)c2c1N	0	10µM	0	?	0	-	0
O=C(Nn1c(SCc2cccc([N+](=O)[O-])c2)nc2ccccc2c1=O)c1ccccc1	0	14µM	123	0	81	0	0
Cc1onc(-c2ccccc2)c1C(=O)Nc1nnc(N(C)Cc2ccccc2)s1	0	7.9µM	0	0	0	-	0
Cc1ccc(-n2c3c(cc(C(=O)NCc4ccco4)c2=O)C(=O)CC(C)(C)C3)cc1	0	1.1µM	0	0.47µM	0	?	0
Cc1nc2c(-c3ccc(F)cc3)c(C)nn2c(C)c1CCC(=O)N1CCN(c2ccccc2)CC1	0	0	0	?	0	-	-
CC12CN3CC(C)(CN(C1)C3c1ccccc1F)C2 (stereo not drawn)	0	0	0	0	0	?	-
O=C(NCCSc1c(-c2ccccc2)[nH]c2ccccc12)c1cc2ccccc2oc1=O	0	11µM	0	0	0	0	0
CC(C)CN(C(=O)COc1ccc(Br)cc1C=O)C1CCS(=O)(=O)C1 (stereo not drawn)	0	-	-	0	-	?	-
COc1ccc(C2N(c3ccc(F)cc3)C(=O)C3CCCN32)cc1 (stereo not drawn)	0	1.1µM	0	0	0	-	0
CCCCCCCN1C/C=C\C(c2ccc(OC)cc2)N(Cc2ccc(F)cc2)C(=O)[C@H]1Cc1ccccc1 (stereo partly drawn)	0	?	0	?	0	?	0
O=C(Cc1cc(=O)[nH][nH]1)N/N=C/C=C/c1ccccc1	0	5µM!	0	0	0	0	0
O=C(NN=C1CCCCCC1)c1cn(-c2ccccc2)nc1-c1ccccc1	0	14µM	0	0	0	0	0
CN(c1ccccc1)S(=O)(=O)c1ccc2[nH]c(=O)oc2c1	0	?	0	0	0	0	0
Cc1nc2c(-c3ccc(F)cc3)c(C)nn2c(C)c1CCC(=O)N1CCC(Cc2ccccc2)CC1	0	7.1µM	0	?	0	-	0
CCC(C(=O)Nc1ccc(C(=O)O)cc1NC(=O)C(CC)c1ccccc1)c1ccccc1 (stereo not drawn)	0	11µM	0	0	0	0	0
COc1ccc(CCNC(=O)CSc2nnc(-c3cccc(C)c3)o2)cc1OC	0	0	0	-	0	?	-
Cn1cnnc1SCc1ccc(C(=O)N/N=C/c2cccs2)cc1	0	0	0	0	0	0	-
O=C1c2cc(Cl)ccc2OC2(CCNCC2)C12CC(c1ccccc1)=NO2 (stereo not drawn)	0	0	0	?	0	?	-
CCC(=O)Nc1ccc(Cl)c(NC(=S)NC(=O)c2cc3ccccc3o2)c1	0	?	72	0	52	0	0
Cc1cc(C)n2c(SCC(=O)N3CCN(S(=O)(=O)c4ccc(Cl)cc4)CC3)nnc2n1	0	10µM	0	?	0	?	0
COc1ccc(-c2ccc([C@H]3[C@H]4C=CC[C@@H](C)[C@@H]4C(=O)N3Cc3ccccc3)c(F)c2)cc1C	0	?	0	?	0	10µM	0
Brc1ccc(CSc2ncn[nH]2)cc1	0	0	0	0	0	-	-
O=C(NN=C1CCCC1)c1ccccc1[N+](=O)[O-]	0	?	0	?	0	0	0

Compound activity (PubChem BioAssay)
